Data from the supplement of paper PMC6992640.
± gives the standard deviation of the averaged measurements.

Key:
Experiment in all cases: cell viability (% of vehicle); higher = less cytotoxic
HCI01 [1] = cells of a triple-negative basal-like breast cancer xenograft; details: 1 µM; 72 h
UCD52 [2] = cells of a triple-negative basal-like breast cancer xenograft; details: 1 µM; 72 h
WHIM2 [3] = cells of a triple-negative basal-like breast cancer xenograft; details: 1 µM; 72 h
WHIM30 [4] = cells of a triple-negative basal-like breast cancer xenograft; details: 1 µM; 72 h
HCI01 [5] = details: 10 µM; 72 h
HCI03 = cells of an ER-positive luminal breast cancer xenograft; details: 10 µM; 72 h
HCI09 = cells of a triple-negative luminal androgen receptor type breast cancer xenograft; details: 10 µM; 72 h
HCI11 = cells of an ER-positive luminal breast cancer xenograft; details: 10 µM; 72 h
HCI13 = cells of an ER-positive luminal breast cancer xenograft; details: 10 µM; 72 h
HCI16 = cells of a triple-negative basal-like breast cancer xenograft; details: 10 µM; 72 h
UCD52 [6] = details: 10 µM; 72 h
WHIM2 [7] = details: 10 µM; 72 h
WHIM30 [8] = details: 10 µM; 72 h

Row | Compound | cell viability (HCI01 [1]) | cell viability (UCD52 [2]) | cell viability (WHIM2 [3]) | cell viability (WHIM30 [4]) | cell viability (HCI01 [5]) | cell viability (HCI03) | cell viability (HCI09) | cell viability (HCI11) | cell viability (HCI13) | cell viability (HCI16) | cell viability (UCD52 [6]) | cell viability (WHIM2 [7]) | cell viability (WHIM30 [8])
1 | COc1ccc(CN2CCN(C(c3ccc(F)cc3)c3ccc(F)cc3)CC2)c(OC)c1OC.Cl.Cl [Lomerizine HCl] | 85.2 | 90.8 | 99.6 | 92.2 | 85.8 ± 25 | 73.6 | 58.8 ± 20 | 78.5 | 32.61 ± 0.085 | 87.8 | 51.5 ± 0.83 | 48.1 ± 14 | 80 ± 1
2 | Cc1cc(Nc2ncc(Cl)c(Nc3ccccc3S(=O)(=O)C(C)C)n2)c(OC(C)C)cc1C1CCNCC1 | 76.4 | 45.8 | 63.1 | 47.9 | 34.4 ± 7.6 | 37.8 | 17.5 ± 1.3 | 29.3 | 27.6 ± 17 | 44.6 | 24.86 ± 0.13 | 45.5 ± 4.4 | 29.3 ± 1.2
3 | COc1cc2c(Nc3ccc(Br)cc3F)ncnc2cc1OCC1CCN(C)CC1 [Vandetanib (ZD6474)] | 70 | 46.5 | 37.5 | 64.8 | 59.1 ± 20 | 32.2 | 30.7 ± 21 | 52.9 | 73.4 ± 36 | 56.4 | 25.2 ± 4.2 | 54.4 ± 11 | 25.7 ± 1.9
4 | Cc1ccc(C(=O)N(CCCN)C(c2nc3cc(Cl)ccc3c(=O)n2Cc2ccccc2)C(C)C)cc1 (stereo unspecified) | 98.7 | 47.7 | 62.5 | 78 | 34.6 ± 0.75 | 41.2 | 22.4 ± 2.7 | 56.8 | 38.3 ± 4 | 45.5 | 122 ± 8.3 | 34.8 ± 0.98 | 39.8 ± 4
5 | Cc1cccc(CN2CCN(C(c3ccccc3)c3ccc(Cl)cc3)CC2)c1.Cl.Cl (stereo unspecified) [Meclizine 2HCl] | 136 | 93.4 | 98 | 99.5 | 85.9 ± 7.1 | 57.9 | 74 ± 12 | 67.4 | 52.7 ± 10 | 91.8 | 44 ± 6.2 | 71.6 ± 13 | 45.4 ± 6.8
6 | COC(=O)C12CCC(C)(C)CC1C1C(=O)C=C3C4(C)C=C(C#N)C(=O)C(C)(C)C4CCC3(C)C1(C)CC2 (stereo unspecified) [Bardoxolone methyl] | 145 | 60.9 | 59.9 | 65.3 | 28.5 ± 3.9 | 33.9 | 23.1 ± 1.8 | 23.2 | 31.5 ± 3 | 30.4 | 24.6 ± 1 | 34.2 ± 5.5 | 26.8 ± 1.1
7 | CCN1CCN(Cc2ccc(Nc3ncc(F)c(-c4cc(F)c5nc(C)n(C(C)C)c5c4)n3)nc2)CC1.CS(=O)(=O)O | 83.9 | 46.7 | 130 | 52.6 | 87.8 ± 54 | 136 | 83 ± 14 | 135 | 71.6 ± 8.8 | 116 | 26.16 ± 0.13 | 30.4 ± 14 | 80.6 ± 5.5
8 | Cc1ccc(-n2[nH]c(C)c(NN=C3C=CC=C(c4cccc(C(=O)O)c4)C3=O)c2=O)cc1C [Eltrombopag] | 85.8 | 94.6 | 101 | 96.2 | 28.3 ± 15 | 94.9 | 20.5 ± 4.7 | 60.9 | 54.9 ± 3 | 125 | 57 ± 2.9 | 37.8 ± 14 | –
9 | Nc1ncn(C2OC(CO)C(O)C2O)c(=O)n1 (stereo unspecified) [5-Azacytidine] | 91.5 | 70.1 | 91.3 | 93.9 | 59.1 ± 13 | 85 | 27.2 ± 6.3 | 170 | 53.1 ± 9.2 | 103 | 53.4 ± 3.7 | 35.1 ± 14 | 198 ± 19
10 | COC(=O)NC(C(=O)N1CCCC1c1ncc(-c2ccc(-c3ccc(-c4cnc(C5CCCN5C(=O)C(NC(=O)OC)C(C)C)[nH]4)cc3)cc2)[nH]1)C(C)C (stereo unspecified) | 85.1 | 82.6 | 93.7 | 82.8 | 79.8 ± 2.9 | 99.6 | 42.7 ± 35 | 72.6 | 131 ± 110 | 87.2 | 62.3 ± 1.2 | 58.8 ± 6.8 | 102 ± 11
11 | CC(C)CC(NC(=O)CNC(=O)c1cc(Cl)ccc1Cl)B(O)O (stereo unspecified) | 51.7 | 24.9 | 130 | 23.1 | 53.4 ± 8.3 | 116 | 14.9 ± 0.73 | 174 | 33.1 ± 5.4 | 84.6 | 58.8 ± 3.8 | 34.22 ± 0.066 | 80.3 ± 24
12 | Oc1c(Cl)cc(Cl)c2cccnc12 [Chloroxine] | 93.2 | 96.7 | 96.5 | 71.6 | 36.5 ± 3.6 | 56.7 | 28.7 ± 2.7 | 69.7 | 65 ± 15 | 130 | 120 ± 88 | 79.7 ± 55 | 48.9 ± 4.8
13 | CCOC(=O)C1=C(COCCN)NC(C)=C(C(=O)OC)C1c1ccccc1Cl (stereo unspecified) [Amlodipine] | 103 | 93.7 | 101 | 90.2 | 70.6 ± 31 | 86.4 | 50.5 ± 42 | 100 | 32.2 ± 4.1 | 69.9 | 27.6 ± 4 | 31.9 ± 10 | 73.4 ± 12
14 | C=CC(=O)Nc1cc(Nc2nccc(-c3cn(C)c4ccccc34)n2)c(OC)cc1N(C)CCN(C)C | 57.6 | 63 | 52.7 | 61.8 | 41.7 ± 1 | 39.9 | 50.4 ± 36 | 61.3 | 51.7 ± 3.8 | 60.7 | 30.1 ± 0.95 | 44.5 ± 7.7 | 41.7 ± 1.9
15 | COc1cc(Nc2c(C#N)cnc3cc(OCCCN4CCN(C)CC4)c(OC)cc23)c(Cl)cc1Cl [Bosutinib (SKI-606)] | 61.1 | 30.4 | 55.4 | 68.4 | 48.4 ± 2.7 | 48 | 53.7 ± 33 | 101 | 71.4 ± 48 | 55.8 | 37.1 ± 4.8 | 36.7 ± 13 | 52.1 ± 9.3
16 | CSc1ccc2c(c1)N(CCC1CCCCN1C)c1ccccc1S2.Cl (stereo unspecified) [Thioridazine HCl] | 87 | 82.5 | 92.4 | 84.7 | 44.9 ± 9.3 | 52.1 | 26.4 ± 1.2 | 88.4 | 55.6 ± 3.4 | 41.4 | 36.8 ± 0.53 | 42.2 ± 10 | 61.9 ± 3.6
17 | O=C(NN=Cc1ccc([N+](=O)[O-])o1)c1ccc(O)cc1 [Nifuroxazide] | 78.8 | 91.1 | 95.3 | 77.5 | 63.5 ± 47 | 128 | 37 ± 17 | 82 | 62.8 ± 15 | 91.7 | 62.2 ± 28 | 94.9 ± 15 | 79.2 ± 5.8
18 | CCOc1cc2ncc(C#N)c(Nc3ccc(OCc4ccccn4)c(Cl)c3)c2cc1NC(=O)C=CCN(C)C [Neratinib (HKI-272)] | 78.4 | 43.9 | 36.4 | 68.9 | 30.1 ± 7.1 | 38.1 | 27.8 ± 11 | 21.3 | 37.6 ± 1.3 | 38.7 | 23.2 ± 2.3 | 49.8 ± 12 | 96.1 ± 1.7
19 | CNC(=O)c1cc(Oc2ccc(NC(=O)Nc3ccc(Cl)c(C(F)(F)F)c3)cc2)ccn1.Cc1ccc(S(=O)(=O)O)cc1 [Sorafenib Tosylate] | 90.6 | 74.5 | 81.7 | 65.2 | 22 ± 0.23 | 65.5 | 14.6 ± 7 | 63.9 | 55.5 ± 31 | 45.9 | 82.6 ± 1 | 32.2 ± 0.44 | 41.9 ± 18
20 | C=C1C(=CC=C2CCCC3(C)C2CCC3C(C)CCCC(C)(C)O)CC(O)CC1O (stereo unspecified) [Calcitriol] | 70.8 | 50.1 | 46.8 | 92.9 | 27.6 ± 12 | 119 | 27 ± 5.2 | 73.4 | 66.4 ± 6.8 | 107 | 55.7 ± 0.62 | 39.3 ± 9.2 | 137 ± 14
21 | COc1ccc(C[C@H](N)C(=O)N[C@@H]2[C@H](O)[C@H](n3cnc4c(N(C)C)ncnc43)O[C@@H]2CO)cc1.Cl.Cl [Puromycin dihydrochloride] | 93.8 | 22.3 | 86.9 | 76.8 | 28.6 ± 2.4 | 58.6 | 26.89 ± 0.082 | 33.4 | 51.1 ± 14 | 52 | 34.5 ± 0.59 | 42 ± 4.2 | 33.3 ± 2.3
22 | COc1cc2nccc(Oc3ccc(NC(=O)NC4CC4)c(Cl)c3)c2cc1C(N)=O [Lenvatinib (E7080)] | 89.1 | 56.2 | 83 | 94.1 | 94.2 ± 28 | 70.5 | 79.8 ± 7.3 | 48.6 | 44.8 ± 3.3 | 61.4 | 57.8 ± 6.3 | 64 ± 21 | 48.1 ± 2
23 | Clc1ccc(COC(Cn2ccnc2)c2ccc(Cl)cc2Cl)c(Cl)c1.O=[N+]([O-])O (stereo unspecified) [Miconazole Nitrate] | 100 | 96.9 | 111 | 95.9 | 32 ± 8.9 | 93.1 | 27.3 ± 7.1 | 79.9 | 56.9 ± 7.8 | 113 | 48.6 ± 5.8 | 37 ± 9.7 | 128 ± 2
24 | Cc1ccc(NC(=O)c2ccc(CN3CCN(C)CC3)cc2)cc1Nc1nc(-c2cccnc2)cs1 [Masitinib (AB1010)] | 113 | 85.9 | 114 | 84.6 | 53.6 ± 6.1 | 68.7 | 20 ± 2.6 | 37.8 | 55.8 ± 12 | 93.6 | 49.9 ± 13 | 46.2 ± 8 | 146 ± 61
25 | CCCCc1oc2ccc(NS(C)(=O)=O)cc2c1C(=O)c1ccc(OCCCN(CCCC)CCCC)cc1 [Dronedarone] | 98.7 | 81.4 | 91.8 | 79.8 | 32.4 ± 2 | 40.7 | 22.2 ± 1.3 | 90.5 | 35.6 ± 0.56 | 32.7 | 29.7 ± 2.9 | 41.3 ± 5.4 | 38.6 ± 2.7
26 | COc1ccccc1OCCNCC(O)COc1cccc2[nH]c3ccccc3c12 (stereo unspecified) [Carvedilol] | 92.5 | 99.9 | 91.3 | 111 | 97.88 ± 0.3 | 69.9 | 75.9 ± 8.1 | 88.7 | 123.82 ± 0.064 | 127 | 44 ± 1.3 | 46.1 ± 3.3 | 102.1 ± 0.59
27 | Cl.Fc1ccc(C2CCNCC2COc2ccc3c(c2)OCO3)cc1 (stereo unspecified) [Paroxetine HCl] | 91.6 | 79.7 | 100 | 87.4 | 63.7 ± 19 | 128 | 90.3 ± 17 | 74.8 | 120 ± 6.4 | 77.4 | 38.6 ± 4.8 | 43 ± 7.7 | 80.71 ± 0.29
28 | Cc1c(C(=O)NN2CCCCC2)nn(-c2ccc(Cl)cc2Cl)c1-c1ccc(Cl)cc1 [Rimonabant] | 87.4 | 91.1 | 100 | 82.6 | 72.2 ± 38 | 114 | 22.2 ± 6.1 | 87.3 | 74.2 ± 19 | 96.7 | 62.3 ± 10 | 35.9 ± 10 | 68.4 ± 15
29 | COc1cccc2c1C(=O)c1c(O)c3c(c(O)c1C2=O)CC(O)(C(=O)CO)CC3OC1CC(N)C(O)C(C)O1 (stereo unspecified) [Doxorubicin] | 80.1 | 42.1 | 30.4 | 44.2 | 56.3 ± 15 | 188 | 28.8 ± 3.4 | 49.6 | 176 ± 59 | 60.4 | 24.297 ± 0.024 | 50.6 ± 5.6 | 80.7 ± 5.3
